Test results as given in PubChem BioAssay AID624404 (Broad Institute, 2012).
Out of some 1,800 compounds screened, about 710 (39%) were called active. Another 28% or so got no clear call; they are omitted.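 The calls were made as follows: active = luciferase signal rise whose fitted curve crosses a set activity limit at or below the top valid tested dose; inconclusive = flat fit with 30 to 70% rise, or poor fit; inactive = signal falling, flat within 30%, or crossing above top dose.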 The list is a sample of the results. Potency and affinity values are given separately.

Test: reporter signal increase, D54 LucT cells – cell-based, luminescence, cherry pick, counter-screen for N-linked glycosylation inhibitor project, dose response (AID 624404);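 also: 0% = median neutral control signal and 100% = twice that signal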
Details: D54 LucT luciferase reporter counterscreen, 24 h; series mostly up to 19.5 µM; activity increase (luciferase signal): at the top concentration

| Compound | activity increase (luciferase signal) |
| --- | --- |
| Oc1cccc(Nc2c3ccccc3nc3ccccc23)c1 | -11.7% (inactive) |
| Oc1ccc(Nc2nc(NCC3CCCO3)c3ccccc3n2)cc1 (stereo not drawn) | 14.1% (inactive) |
| COc1ccc(C2Nc3ccc4ccccc4c3-c3c2c(=O)oc2ccccc32)cc1 (stereo not drawn) | 5.1% (inactive) |
| COc1cc2c(cc1OC)C(c1cc(Br)ccc1F)N(C(=O)CCl)CC2 (stereo not drawn) | -93.9% (inactive) |
| Oc1cc(Nc2ccccc2)cc2cccnc12 | -44% (inactive) |
| COc1ccc(S(=O)(=O)Nc2cccc3ccc(O)cc23)cc1 | 11.4% (inactive) |
| CCOC(=O)C(CC)(CC)C(=O)/C=C/c1cccc(Br)c1 | 21.6% (inactive) |
| COc1ccc(N2CCc3c(C)nc4c(OC)cc(OC)cc4c32)cc1 | -17.5% (inactive) |
| COc1ccc(N2CCc3c(C)nc4c(OC)cccc4c32)cc1 | -17.1% (inactive) |
| CCN(CC)CCC(=O)Nc1cccc2c1C(=O)c1ccccc1C2=O | 16.2% (inactive) |
| CCN(CC)CCn1c2ccccc2c2cnc(N)c(C#N)c21 | -41.8% (inactive) |
| O=C(C=Cc1ccc2c(c1)OCO2)C=Cc1ccc2c(c1)OCO2 | 11.4% (inactive) |
| CC(=O)C1=C(C)OC(N)=C(C#N)C1c1cc([N+](=O)[O-])ccc1Cl (stereo not drawn) | -7.35% (inactive) |
| CCN1C(=O)c2cccc3c(S(=O)(=O)N4CCC(C)CC4)ccc1c23 | 19.7% (inactive) |
| C=CCN(CC=C)C(=O)CN1C(=O)NC(C)(c2ccc3cc(OC)ccc3c2)C1=O (stereo not drawn) | -2.95% (inactive) |
| Cc1ccc(CCC(=O)Nc2ncc(Cc3cc(Cl)ccc3Cl)s2)o1 | 6.25% (inactive) |
| COc1ccc(-c2nc(NC(=O)C3CC(=O)N(c4ccc5c(c4)OCCO5)C3)sc2C)cc1 (stereo not drawn) | -41.9% (inactive) |
| CCCCCCCCCCCCCCCC[n+]1ccc(/C=N/O)cc1 | -67.7% (inactive) |
| CCOC(=O)C(C)Oc1cccc2c(=O)n(CC(=O)NCc3ccc(F)cc3)ccc12 (stereo not drawn) | 13.6% (inactive) |
| Cc1ccc(CNC(=O)Cc2ccc(Br)cc2)cc1 | 46.7% (inactive) |
| COc1ccc(CCn2c(=N)c(C(=O)NCc3ccco3)cc3c(=O)n4ccccc4nc32)cc1 | -8.69% (inactive) |
| CCN(CC)CCNC(=O)c1cc2c(-c3ccc(Cl)cc3)nn(C)c2s1 | 49.2% (inactive) |
| CC(=O)c1cccc(-c2ccnc3c2CC(C(=O)NCc2ccco2)O3)c1 (stereo not drawn) | 22.9% (inactive) |

| Compound | activity increase (luciferase signal) |
| --- | --- |
| CC1(C(=O)NCc2ccccc2)Cc2c(-c3ccc4c(c3)OCO4)ccnc2O1 (stereo not drawn) | 17.4% (inactive) |
| CC1(C(=O)Nc2ccc(Cl)cc2)Cc2c(-c3cccc(C(N)=O)c3)ccnc2O1 (stereo not drawn) | 45.1% (inactive) |
| CC1(C(=O)NCc2ccccc2)Cc2c(-c3ccccc3)ccnc2O1 (stereo not drawn) | 2.35% (inactive) |
| COc1ccc(NC(=O)C2(C)Cc3c(-c4cccc(C(N)=O)c4)ccnc3O2)cn1 (stereo not drawn) | 7.81% (inactive) |
| COc1ccccc1C(=O)Nc1nnc(CCc2ccccc2)s1 | 66.8% (inactive) |
| CN(C)S(=O)(=O)c1ccc(N2CCCC2)c(C(=O)Nc2nc(-c3ccc(F)cc3)cs2)c1 | 11.7% (inactive) |
| CC(C)(C)n1nnnc1C(c1ccccc1)N1CCc2ccccc2C1 (stereo not drawn) | 29.5% (inactive) |
| Nc1ncnc(Sc2ccc(Cl)cc2)c1[N+](=O)[O-] | -13.9% (inactive) |
| Cc1cccn2c(=O)c3cc(C(=O)NCCN4CCOCC4)c(=N)n(CCc4ccccc4)c3nc12 | -13.9% (inactive) |
| CCC1=Nc2cc(C(=O)NCCCOC)ccc2Sc2ccccc21 | -3.33% (inactive) |
| CCNC(=O)c1cc2c(=O)n3cccc(C)c3nc2n(CCc2ccccc2)c1=N | 3.44% (inactive) |
| NNC(=O)c1oc2nc(-c3ccco3)cc(-c3ccco3)c2c1N | 37.9% (inactive) |
| O=C(NCc1ccco1)c1nn2c(C(F)(F)F)cc(-c3cccs3)nc2c1Br | -13.3% (inactive) |
| COc1ccc(C(=O)NCc2nnc(SCC(=O)NO)n2Cc2ccccc2)cc1 | 26.2% (inactive) |
| Cn1nc(C(F)(F)F)c(/C=N/OC(=O)c2ccccc2Cl)c1SCc1ccccc1Cl | -45.1% (inactive) |
| COc1ccc(OC)c(-c2nnc3n2N=C(c2ccc(OC)c(OC4CCCC4)c2)CS3)c1 | -37.9% (inactive) |
| S=c1[nH]nc(-c2cc(-c3ccccc3)n[nH]2)n1/N=C/C(Br)=C/c1ccccc1 | -47.3% (inactive) |
| Clc1ccc(C2=Nn3c(nnc3-c3cc(-c4ccccc4)n[nH]3)SC2)cc1 | -0.549% (inactive) |
| CC(Oc1ccc2c(c1)c1ccnc3c4ccccc4c(=O)n2c13)C(=O)NCCN1CCOCC1 (stereo not drawn) | -14.3% (inactive) |
| Oc1ccc(NCc2ccccc2OCc2ccccc2)cc1 | 24.2% (inactive) |
| CCn1c2ccccc2c2cc(NC(=O)COC(=O)c3ccc(O)cc3)ccc21 | 5.23% (inactive) |
| c1ccc2c(c1)c1c(c3ccccc32)CN2CCCC2C1 (stereo not drawn) | 0.935% (inactive) |
| Cc1cc([N+](=O)[O-])ccc1Nc1nc2ccccc2n2cnnc12 | 0.819% (inactive) |

| Compound | activity increase (luciferase signal) |
| --- | --- |
| CCN(CC)CCCNc1cc(C)c(C#N)c2nc3ccccc3n12 | -16.2% (inactive) |
| FC(F)(F)c1nnc2c(Sc3ccc(Cl)cc3)nc3ccccc3n12 | -57% (inactive) |
| Cc1nnc2c(NCCC(C)C)nc3ccccc3n12 | 38.9% (inactive) |
| Cc1ccc(NC(=O)c2cc(S(=O)(=O)N(C)C)ccc2N2CCCC2)cc1F | 18.8% (inactive) |
| COc1ccc(S(=O)(=O)Nc2c(C(=O)O)[nH]c3ccc(OC)cc23)c(OC)c1 | 26.5% (inactive) |
| COc1cc(NC(=O)c2cc(-c3ccccc3)nc3c2cnn3C(C)C)cc(OC)c1OC | -29.9% (inactive) |
| COc1cc(-c2noc(C)c2/C=C/c2ccc(OC(C)=O)cc2)cc(OC)c1OC | 11.2% (inactive) |
| NC(=O)c1cccc(Nc2nc(C(N)CCc3ccccc3)cs2)n1 (stereo not drawn) | 7.8% (inactive) |
| CCOC(=O)C1CCN(S(=O)(=O)Cc2ccccc2)CC1 | 46% (inactive) |
| O=C1CCCC2=C1C(c1ccco1)Nc1ccc(C(=O)c3ccccc3)cc1N2 (stereo not drawn) | 41.2% (inactive) |
| CCCn1c2ccccc2c2cnn(CC(=O)NC3CCCC(C)C3C)c(=O)c21 (stereo not drawn) | -3.18% (inactive) |
| COc1ccc(N(CC(=O)Nc2cc(Cl)ccc2OC)S(=O)(=O)c2c(C)noc2C)cc1 | -20.4% (inactive) |
| CCOc1ccccc1NC(=O)CN(c1ccc(OC)cc1)S(=O)(=O)c1c(C)noc1C | 52.5% (inactive) |
| COc1ccc(OC)c(N(CC(=O)Nc2cccnc2)S(=O)(=O)c2ccc(C)cc2)c1 | 4.3% (inactive) |
| CN(C)Cc1c(O)ccc2c1O/C(=C\C=C\c1ccccc1)C2=O | 31.8% (inactive) |
| O=C(CCl)N1CCCC1c1ccc2c(c1)OCCO2 (stereo not drawn) | -11.8% (inactive) |
| CC(C)C(=O)Nc1ccc(C(=O)N/N=C/c2cc(Br)cc(Br)c2O)cc1 | 11.7% (inactive) |
| COc1ccc(/C=N/NC(=O)c2ccc(COc3ccccc3Cl)o2)c(OC)c1C | 27.4% (inactive) |
| Cc1cc2nnc(SCC(=O)NCc3cccs3)n2c2ccccc12 | 45.3% (inactive) |
| CNC(=O)c1cccc2nc3ccccc3nc12 | -11.8% (inactive) |
| CCOC(=O)c1ccc(Oc2cc(C)nc(SC)n2)cc1 | -2.48% (inactive) |
| Cc1cc(C)c(C)c(OC(=O)c2sc(Cl)nc2C)c1 | -28.2% (inactive) |
